Assay results published in PubChem BioAssay (NCATS).
The source made the active and inactive calls. No stated cut-off is given here; in the data, active means potency below about 10 µM; inactive means the rest.

What follows are compounds tested against Lysosomal acid glucosylceramidase (Homo sapiens) (UniProt P04062) (assay: Glucocerebrosidase-p2 (AID 348)). Settings: purified GBA, blue fluorogenic substrate, 40 min.
Procedure, shortened: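 Normal human glucocerebrosidase (0.2 nM) with blue fluorogenic substrate (80 uM final) in citrate/phosphate pH 5.9 with 10mM sodium taurocholate, 0.01% tween-20; 40 min RT, NaOH/glycine stop; fluorescence Ex 365/Em 440; AC50 from a titration from 0.6 nM upwards.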
Potency means the concentration at half of the fitted maximal effect.

Chain of Lysosomal acid glucosylceramidase (Homo sapiens) (P04062 whole entry, looked up): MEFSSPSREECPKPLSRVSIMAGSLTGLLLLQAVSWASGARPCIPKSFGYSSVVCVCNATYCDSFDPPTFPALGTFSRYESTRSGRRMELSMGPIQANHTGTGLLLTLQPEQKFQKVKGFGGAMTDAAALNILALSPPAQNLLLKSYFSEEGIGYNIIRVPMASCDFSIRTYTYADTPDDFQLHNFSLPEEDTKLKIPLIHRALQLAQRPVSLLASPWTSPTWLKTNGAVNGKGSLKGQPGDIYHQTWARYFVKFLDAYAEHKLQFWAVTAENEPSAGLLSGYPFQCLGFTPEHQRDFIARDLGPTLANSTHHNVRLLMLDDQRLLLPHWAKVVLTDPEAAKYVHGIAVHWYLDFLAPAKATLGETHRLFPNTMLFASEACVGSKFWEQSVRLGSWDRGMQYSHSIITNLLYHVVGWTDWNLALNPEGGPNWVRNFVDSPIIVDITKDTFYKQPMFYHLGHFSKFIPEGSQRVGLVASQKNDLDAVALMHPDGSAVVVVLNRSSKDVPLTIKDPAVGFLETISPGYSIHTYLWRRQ

Potency, inactive:
N#C[C@H](c1ccccc1)N1CCCN([C@@H](C#N)c2ccccc2)C1c1ccccc1O (stereo partly drawn) > 11.4 µM
O=C1CNCCCN2CCN(CCCNCC(=O)Nc3ccc(cc3)S(=O)(=O)c3ccc(cc3)NC(=O)CNCCCN3CCN(CCCNCC(=O)Nc4ccc(cc4)S(=O)(=O)c4ccc(cc4)N1)CC3)CC2 > 11.4 µM
Cn1c(=S)c2[nH]c(SCc3cccnc3)nc2n(C)c1=O > 11.4 µM
Nc1ncnc2nc[nH]c12.Nc1ncnc2nc[nH]c12.[Cl][Pt]([Cl])([Cl])[Cl] > 11.4 µM
CSC1(SC2=NCCN2)SC2(NCCN2)S1 > 11.4 µM
N=C(N)S[C@H]1c2ccccc2-c2cc([N+](=O)[O-])ccc21 > 11.4 µM
c1nc(NCCc2cnc[nH]2)c2[nH]cnc2n1 > 11.4 µM
COc1ccc2c(c1)Cc1cc(N=[N+]([O-])c3ccc4c(c3)Cc3cc(OC)ccc3-4)ccc1-2 > 11.4 µM
C(=N/Nc1nnc2c(n1)[nH]c1ccccc12)/c1cccnc1 > 11.4 µM
O=C(CC(=O)c1ccncc1)c1ccccc1 > 11.4 µM
O=S(=O)(O)c1cc(O)c2c(N=Cc3ccccc3O)cc(S(=O)(=O)O)cc2c1 > 11.4 µM
CC(C)(C)C(=O)[C@H]([C@@H](c1ccccc1)N1CCOCC1)N1CCOCC1 > 11.4 µM
BrC(c1cccc2ccccc12)c1cccc2ccccc12 > 11.4 µM
